Here are results for one molecule from ChEMBL document CHEMBL4513139, “CO-ADD screening of University of Strathclyde (UK) compounds”.

As a reminder, the Inhibition is the drop in the measured response relative to a control, in per cent. Lower therefore signals a response near the control.

Screen size: about 21,000 compounds; fewer than 10 showed an effect of 50% or more. The list is a sample of the results. Entries with a potency or affinity are not part of this list.

For the test, the system named is Acinetobacter baumannii. The note with it: Concentration 32 ug.mL-1; ASSAY_TEST Inhibition of Bacterial Growth; detection method Absorption (OD600); MEDIA CAMHB; plate type 384well; NBS; CORNING #3640; time 18 hr.
On to `Cn1cc(NC(=O)c2cc(NC(=O)c3ccc(/C=C/c4cccc(F)c4)cc3)cn2C)cc1C(=O)NCCN1CCOCC1.O=C(O)C(F)(F)F`, for which the Inhibition is reported as 5.74%.
